Source: ChEMBL document CHEMBL2218924, “A broad activity screen in support of a chemogenomic map for kinase signalling research and drug discovery” (Biochem J, 2013)

Experiments:
[1] = target: T1, Ephrin type-B receptor 1 (Homo sapiens) (UniProt P54762); settings: at 10 µM
T1 sequence (whole entry): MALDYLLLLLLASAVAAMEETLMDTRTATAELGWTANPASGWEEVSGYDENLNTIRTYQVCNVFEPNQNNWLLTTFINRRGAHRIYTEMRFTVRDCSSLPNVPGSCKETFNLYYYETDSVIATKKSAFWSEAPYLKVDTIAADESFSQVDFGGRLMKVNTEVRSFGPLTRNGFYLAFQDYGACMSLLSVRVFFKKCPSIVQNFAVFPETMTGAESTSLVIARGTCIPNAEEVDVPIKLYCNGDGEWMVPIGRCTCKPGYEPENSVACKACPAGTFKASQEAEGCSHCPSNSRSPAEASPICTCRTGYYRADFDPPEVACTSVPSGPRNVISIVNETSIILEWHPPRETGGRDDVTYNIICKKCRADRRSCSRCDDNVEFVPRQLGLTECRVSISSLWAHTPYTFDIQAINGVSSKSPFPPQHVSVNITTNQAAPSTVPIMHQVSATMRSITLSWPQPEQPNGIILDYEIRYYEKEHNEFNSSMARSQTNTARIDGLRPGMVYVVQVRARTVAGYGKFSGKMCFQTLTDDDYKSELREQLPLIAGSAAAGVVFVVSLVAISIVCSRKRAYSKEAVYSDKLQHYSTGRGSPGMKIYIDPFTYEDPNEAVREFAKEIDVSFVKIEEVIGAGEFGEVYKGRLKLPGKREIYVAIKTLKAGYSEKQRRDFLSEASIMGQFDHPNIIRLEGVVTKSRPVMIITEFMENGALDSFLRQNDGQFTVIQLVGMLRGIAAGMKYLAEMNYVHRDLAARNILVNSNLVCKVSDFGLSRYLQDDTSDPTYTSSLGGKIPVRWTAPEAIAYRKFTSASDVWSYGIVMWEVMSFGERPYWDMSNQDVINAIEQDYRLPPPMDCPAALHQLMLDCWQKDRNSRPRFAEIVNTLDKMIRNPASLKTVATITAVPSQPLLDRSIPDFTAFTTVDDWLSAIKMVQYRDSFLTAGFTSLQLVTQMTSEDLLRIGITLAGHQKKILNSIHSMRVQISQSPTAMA

[2] = target: T2, Ephrin type-B receptor 2 (Homo sapiens) (UniProt P29323); settings: at 1 µM
T2 sequence (whole entry): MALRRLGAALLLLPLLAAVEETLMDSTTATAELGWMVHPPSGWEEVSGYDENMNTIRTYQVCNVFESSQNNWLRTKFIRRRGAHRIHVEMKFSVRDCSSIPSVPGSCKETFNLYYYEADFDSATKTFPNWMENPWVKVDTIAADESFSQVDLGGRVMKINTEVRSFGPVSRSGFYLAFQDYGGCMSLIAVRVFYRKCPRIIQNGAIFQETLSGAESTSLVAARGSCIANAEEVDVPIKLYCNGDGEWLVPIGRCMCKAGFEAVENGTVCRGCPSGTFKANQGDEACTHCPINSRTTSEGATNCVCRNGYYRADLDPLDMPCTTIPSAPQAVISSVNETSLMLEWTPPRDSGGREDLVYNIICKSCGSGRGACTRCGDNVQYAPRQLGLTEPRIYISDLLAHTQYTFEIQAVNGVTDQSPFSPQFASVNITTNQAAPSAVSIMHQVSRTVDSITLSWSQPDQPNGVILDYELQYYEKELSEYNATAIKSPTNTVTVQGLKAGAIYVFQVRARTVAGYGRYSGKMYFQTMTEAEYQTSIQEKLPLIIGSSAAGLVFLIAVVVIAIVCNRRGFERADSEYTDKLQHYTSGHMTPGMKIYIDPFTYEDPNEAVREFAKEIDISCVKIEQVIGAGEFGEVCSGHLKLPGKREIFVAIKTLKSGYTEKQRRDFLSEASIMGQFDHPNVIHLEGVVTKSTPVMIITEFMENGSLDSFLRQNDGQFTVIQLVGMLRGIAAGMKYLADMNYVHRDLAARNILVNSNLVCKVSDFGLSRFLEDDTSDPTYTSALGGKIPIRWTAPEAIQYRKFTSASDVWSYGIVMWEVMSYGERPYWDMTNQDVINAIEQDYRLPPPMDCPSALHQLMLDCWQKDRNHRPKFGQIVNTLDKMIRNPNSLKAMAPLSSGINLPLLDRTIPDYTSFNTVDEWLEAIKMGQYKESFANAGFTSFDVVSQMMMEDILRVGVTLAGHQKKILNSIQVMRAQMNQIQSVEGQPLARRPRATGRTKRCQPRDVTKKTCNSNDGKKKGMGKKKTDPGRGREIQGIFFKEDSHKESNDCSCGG

[3] = target: T2, Ephrin type-B receptor 2 (Homo sapiens); settings: at 10 µM
[4] = target: T3, Ephrin type-B receptor 3 (Homo sapiens) (UniProt P54753); settings: at 1 µM
T3 sequence (whole entry): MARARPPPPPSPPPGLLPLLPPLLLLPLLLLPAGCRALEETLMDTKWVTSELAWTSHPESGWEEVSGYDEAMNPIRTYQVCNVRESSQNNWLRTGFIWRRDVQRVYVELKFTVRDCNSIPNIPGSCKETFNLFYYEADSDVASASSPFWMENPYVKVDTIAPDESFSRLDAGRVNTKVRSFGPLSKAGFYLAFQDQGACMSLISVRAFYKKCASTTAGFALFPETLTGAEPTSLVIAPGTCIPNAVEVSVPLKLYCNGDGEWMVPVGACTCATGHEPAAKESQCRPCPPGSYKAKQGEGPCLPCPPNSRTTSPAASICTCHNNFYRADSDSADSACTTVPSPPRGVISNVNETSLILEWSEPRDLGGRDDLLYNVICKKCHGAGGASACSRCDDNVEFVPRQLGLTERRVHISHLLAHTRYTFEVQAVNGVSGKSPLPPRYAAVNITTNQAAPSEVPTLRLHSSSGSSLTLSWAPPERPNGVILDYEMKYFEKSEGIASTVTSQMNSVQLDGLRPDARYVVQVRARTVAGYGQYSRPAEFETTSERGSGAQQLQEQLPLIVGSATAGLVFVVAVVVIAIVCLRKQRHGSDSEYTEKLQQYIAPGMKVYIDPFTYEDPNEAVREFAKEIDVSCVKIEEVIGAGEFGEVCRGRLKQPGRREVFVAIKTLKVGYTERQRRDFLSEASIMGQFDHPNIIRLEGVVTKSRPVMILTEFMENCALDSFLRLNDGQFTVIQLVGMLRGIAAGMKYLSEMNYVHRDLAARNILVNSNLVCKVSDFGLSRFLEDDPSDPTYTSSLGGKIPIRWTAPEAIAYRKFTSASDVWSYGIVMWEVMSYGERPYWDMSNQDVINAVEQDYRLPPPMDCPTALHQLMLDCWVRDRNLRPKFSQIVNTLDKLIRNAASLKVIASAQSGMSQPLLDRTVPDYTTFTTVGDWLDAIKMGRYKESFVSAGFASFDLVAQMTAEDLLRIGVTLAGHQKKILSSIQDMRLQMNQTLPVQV

[5] = target: T3, Ephrin type-B receptor 3 (Homo sapiens); settings: at 10 µM
[6] = target: T4, Ephrin type-B receptor 4 (Homo sapiens) (UniProt P54760); settings: at 1 µM
T4 sequence (whole entry): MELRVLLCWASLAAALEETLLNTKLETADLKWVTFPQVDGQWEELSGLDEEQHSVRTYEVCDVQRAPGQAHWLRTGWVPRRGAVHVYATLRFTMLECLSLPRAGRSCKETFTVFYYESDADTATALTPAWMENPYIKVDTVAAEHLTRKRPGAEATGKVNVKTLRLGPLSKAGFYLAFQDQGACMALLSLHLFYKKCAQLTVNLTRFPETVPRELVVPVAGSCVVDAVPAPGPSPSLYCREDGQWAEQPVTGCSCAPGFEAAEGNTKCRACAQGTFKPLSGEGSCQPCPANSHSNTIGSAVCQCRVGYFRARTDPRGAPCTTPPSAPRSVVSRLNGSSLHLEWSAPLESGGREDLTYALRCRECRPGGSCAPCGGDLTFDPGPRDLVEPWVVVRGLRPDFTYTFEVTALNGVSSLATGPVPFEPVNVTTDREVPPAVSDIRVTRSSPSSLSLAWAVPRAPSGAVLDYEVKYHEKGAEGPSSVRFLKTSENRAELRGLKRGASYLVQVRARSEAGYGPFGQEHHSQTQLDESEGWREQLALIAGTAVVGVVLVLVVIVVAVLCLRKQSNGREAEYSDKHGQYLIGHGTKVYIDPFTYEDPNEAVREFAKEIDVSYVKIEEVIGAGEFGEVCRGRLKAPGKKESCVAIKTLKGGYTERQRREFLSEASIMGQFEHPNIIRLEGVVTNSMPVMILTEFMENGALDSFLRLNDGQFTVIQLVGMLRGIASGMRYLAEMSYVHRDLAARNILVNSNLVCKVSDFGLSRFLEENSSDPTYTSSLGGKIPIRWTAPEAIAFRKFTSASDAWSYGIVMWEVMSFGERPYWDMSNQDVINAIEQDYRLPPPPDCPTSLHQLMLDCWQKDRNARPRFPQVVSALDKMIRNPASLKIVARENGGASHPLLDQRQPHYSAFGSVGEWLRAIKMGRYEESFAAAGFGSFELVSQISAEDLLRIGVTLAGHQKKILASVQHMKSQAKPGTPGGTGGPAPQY

[7] = target: T4, Ephrin type-B receptor 4 (Homo sapiens); settings: at 10 µM
[8] = target: Receptor tyrosine-protein kinase erbB-4 (Homo sapiens) (UniProt Q15303); settings: at 1 µM
[9] = target: Receptor tyrosine-protein kinase erbB-4 (Homo sapiens) (UniProt Q15303); settings: at 10 µM
[10] = target: Focal adhesion kinase 1 (Homo sapiens) (UniProt Q05397); settings: at 1 µM
[11] = target: Focal adhesion kinase 1 (Homo sapiens) (UniProt Q05397); settings: at 10 µM
[12] = target: Fibroblast growth factor receptor 1 (Homo sapiens) (UniProt P11362); settings: at 1 µM
[13] = target: Fibroblast growth factor receptor 1 (Homo sapiens) (UniProt P11362); settings: at 10 µM
[14] = target: Fibroblast growth factor receptor 2 (Homo sapiens) (UniProt P21802); settings: at 1 µM
[15] = target: Fibroblast growth factor receptor 2 (Homo sapiens) (UniProt P21802); settings: at 10 µM
[16] = target: Fibroblast growth factor receptor 3 (Homo sapiens) (UniProt P22607); settings: at 1 µM
[17] = target: Fibroblast growth factor receptor 3 (Homo sapiens) (UniProt P22607); settings: at 10 µM
[18] = target: Fibroblast growth factor receptor 4 (Homo sapiens) (UniProt P22455); settings: at 1 µM
[19] = target: Fibroblast growth factor receptor 4 (Homo sapiens) (UniProt P22455); settings: at 10 µM
[20] = target: Tyrosine-protein kinase Fer (Homo sapiens) (UniProt P16591); settings: at 1 µM
Sequence of Tyrosine-protein kinase Fer (Homo sapiens) (P16591 whole entry, looked up): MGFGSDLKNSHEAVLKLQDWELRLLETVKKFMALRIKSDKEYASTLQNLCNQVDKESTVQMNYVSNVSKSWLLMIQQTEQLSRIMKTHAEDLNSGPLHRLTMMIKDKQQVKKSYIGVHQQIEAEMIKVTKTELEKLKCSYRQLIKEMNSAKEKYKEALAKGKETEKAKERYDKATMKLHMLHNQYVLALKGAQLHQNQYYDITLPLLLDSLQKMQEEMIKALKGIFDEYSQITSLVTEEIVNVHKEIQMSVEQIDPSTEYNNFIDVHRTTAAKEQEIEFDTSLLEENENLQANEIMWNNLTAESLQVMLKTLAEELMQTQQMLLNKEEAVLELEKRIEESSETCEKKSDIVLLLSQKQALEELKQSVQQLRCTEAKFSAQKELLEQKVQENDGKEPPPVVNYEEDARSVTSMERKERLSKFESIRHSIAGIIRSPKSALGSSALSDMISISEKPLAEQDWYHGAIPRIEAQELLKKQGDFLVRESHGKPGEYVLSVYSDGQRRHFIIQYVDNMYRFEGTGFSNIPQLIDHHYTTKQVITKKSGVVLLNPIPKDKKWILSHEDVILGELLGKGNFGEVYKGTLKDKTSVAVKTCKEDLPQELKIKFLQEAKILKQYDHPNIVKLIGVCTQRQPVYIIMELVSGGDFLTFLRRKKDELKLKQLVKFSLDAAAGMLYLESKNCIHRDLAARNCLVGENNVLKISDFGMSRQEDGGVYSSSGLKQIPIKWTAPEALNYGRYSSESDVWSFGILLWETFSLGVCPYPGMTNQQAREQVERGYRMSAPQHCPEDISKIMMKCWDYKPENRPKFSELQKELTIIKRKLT

Sequence of Fibroblast growth factor receptor 3 (Homo sapiens) (P22607 23-806 limits assumed): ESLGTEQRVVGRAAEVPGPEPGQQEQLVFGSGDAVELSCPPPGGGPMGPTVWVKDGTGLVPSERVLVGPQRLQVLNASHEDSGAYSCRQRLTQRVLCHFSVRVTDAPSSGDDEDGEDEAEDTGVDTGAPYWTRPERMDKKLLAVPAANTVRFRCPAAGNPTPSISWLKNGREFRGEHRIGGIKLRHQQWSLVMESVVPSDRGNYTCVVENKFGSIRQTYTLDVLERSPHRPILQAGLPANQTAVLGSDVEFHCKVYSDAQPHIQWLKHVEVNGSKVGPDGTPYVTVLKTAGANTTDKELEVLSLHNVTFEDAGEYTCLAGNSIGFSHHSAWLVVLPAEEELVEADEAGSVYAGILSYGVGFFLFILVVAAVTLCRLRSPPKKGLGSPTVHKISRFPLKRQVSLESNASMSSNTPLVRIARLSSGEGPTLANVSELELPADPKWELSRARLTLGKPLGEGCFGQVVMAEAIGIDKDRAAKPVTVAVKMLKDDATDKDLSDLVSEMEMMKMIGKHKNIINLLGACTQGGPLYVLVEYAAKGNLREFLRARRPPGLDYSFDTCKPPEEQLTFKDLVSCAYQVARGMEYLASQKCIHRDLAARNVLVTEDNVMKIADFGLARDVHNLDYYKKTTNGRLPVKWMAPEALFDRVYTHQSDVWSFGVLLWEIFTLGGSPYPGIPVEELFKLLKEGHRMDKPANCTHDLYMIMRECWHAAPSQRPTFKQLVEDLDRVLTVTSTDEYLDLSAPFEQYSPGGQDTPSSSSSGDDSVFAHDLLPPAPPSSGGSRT
Sequence of Receptor tyrosine-protein kinase erbB-4 (Homo sapiens) (Q15303 whole entry): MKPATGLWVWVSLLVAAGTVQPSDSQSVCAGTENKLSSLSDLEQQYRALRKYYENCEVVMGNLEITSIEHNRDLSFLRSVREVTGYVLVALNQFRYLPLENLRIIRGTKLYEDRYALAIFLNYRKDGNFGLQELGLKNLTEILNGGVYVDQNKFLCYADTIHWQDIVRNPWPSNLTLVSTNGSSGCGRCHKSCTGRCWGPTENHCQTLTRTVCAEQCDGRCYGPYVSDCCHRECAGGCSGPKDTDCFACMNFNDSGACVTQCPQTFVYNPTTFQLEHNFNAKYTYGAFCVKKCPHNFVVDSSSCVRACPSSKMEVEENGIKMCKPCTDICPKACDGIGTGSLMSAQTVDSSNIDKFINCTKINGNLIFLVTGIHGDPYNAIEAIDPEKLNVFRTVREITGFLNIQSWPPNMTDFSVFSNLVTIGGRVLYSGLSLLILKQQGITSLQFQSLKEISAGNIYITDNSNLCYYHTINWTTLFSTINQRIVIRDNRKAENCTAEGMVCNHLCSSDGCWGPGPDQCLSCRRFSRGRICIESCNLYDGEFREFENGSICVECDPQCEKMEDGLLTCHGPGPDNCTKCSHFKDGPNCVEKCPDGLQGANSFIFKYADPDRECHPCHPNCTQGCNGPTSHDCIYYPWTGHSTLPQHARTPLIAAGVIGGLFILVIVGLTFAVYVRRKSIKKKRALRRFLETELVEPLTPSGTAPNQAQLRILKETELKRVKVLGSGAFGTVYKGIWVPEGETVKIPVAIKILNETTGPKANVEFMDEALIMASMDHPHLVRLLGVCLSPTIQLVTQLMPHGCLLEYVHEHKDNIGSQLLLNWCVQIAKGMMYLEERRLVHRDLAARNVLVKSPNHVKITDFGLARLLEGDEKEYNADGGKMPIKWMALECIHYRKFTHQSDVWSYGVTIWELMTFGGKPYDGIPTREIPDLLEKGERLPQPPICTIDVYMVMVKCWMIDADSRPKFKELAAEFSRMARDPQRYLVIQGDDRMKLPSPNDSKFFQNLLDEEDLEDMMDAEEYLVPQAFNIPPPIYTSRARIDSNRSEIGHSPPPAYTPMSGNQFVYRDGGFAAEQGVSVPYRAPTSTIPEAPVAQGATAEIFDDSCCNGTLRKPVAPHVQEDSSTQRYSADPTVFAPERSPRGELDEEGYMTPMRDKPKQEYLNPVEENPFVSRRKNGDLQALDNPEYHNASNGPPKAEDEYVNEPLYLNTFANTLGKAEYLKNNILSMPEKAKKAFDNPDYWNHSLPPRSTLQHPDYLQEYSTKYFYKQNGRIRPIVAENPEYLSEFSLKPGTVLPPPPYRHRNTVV
Sequence of Fibroblast growth factor receptor 2 (Homo sapiens) (P21802 22-821 limits assumed): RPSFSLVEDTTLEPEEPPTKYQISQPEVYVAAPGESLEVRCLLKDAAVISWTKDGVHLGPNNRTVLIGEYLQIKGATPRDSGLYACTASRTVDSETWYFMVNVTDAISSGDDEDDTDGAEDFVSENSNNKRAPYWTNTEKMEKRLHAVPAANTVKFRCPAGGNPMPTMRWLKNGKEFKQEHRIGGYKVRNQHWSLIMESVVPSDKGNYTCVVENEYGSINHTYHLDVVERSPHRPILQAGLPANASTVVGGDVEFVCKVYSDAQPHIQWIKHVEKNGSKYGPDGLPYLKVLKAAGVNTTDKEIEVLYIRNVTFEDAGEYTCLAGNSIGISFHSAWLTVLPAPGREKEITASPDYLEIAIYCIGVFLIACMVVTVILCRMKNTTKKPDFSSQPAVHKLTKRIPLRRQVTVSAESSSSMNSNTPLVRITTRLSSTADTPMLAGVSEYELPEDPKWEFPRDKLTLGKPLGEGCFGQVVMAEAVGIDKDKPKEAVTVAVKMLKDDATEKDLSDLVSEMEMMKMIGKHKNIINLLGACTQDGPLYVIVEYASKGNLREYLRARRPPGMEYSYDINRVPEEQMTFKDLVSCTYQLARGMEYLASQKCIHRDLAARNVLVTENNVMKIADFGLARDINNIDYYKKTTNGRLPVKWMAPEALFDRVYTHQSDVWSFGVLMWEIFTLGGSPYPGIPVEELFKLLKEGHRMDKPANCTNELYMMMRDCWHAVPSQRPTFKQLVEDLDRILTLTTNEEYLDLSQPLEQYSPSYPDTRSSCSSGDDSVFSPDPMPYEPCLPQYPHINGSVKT
Sequence of Fibroblast growth factor receptor 4 (Homo sapiens) (P22455 22-802 limits assumed): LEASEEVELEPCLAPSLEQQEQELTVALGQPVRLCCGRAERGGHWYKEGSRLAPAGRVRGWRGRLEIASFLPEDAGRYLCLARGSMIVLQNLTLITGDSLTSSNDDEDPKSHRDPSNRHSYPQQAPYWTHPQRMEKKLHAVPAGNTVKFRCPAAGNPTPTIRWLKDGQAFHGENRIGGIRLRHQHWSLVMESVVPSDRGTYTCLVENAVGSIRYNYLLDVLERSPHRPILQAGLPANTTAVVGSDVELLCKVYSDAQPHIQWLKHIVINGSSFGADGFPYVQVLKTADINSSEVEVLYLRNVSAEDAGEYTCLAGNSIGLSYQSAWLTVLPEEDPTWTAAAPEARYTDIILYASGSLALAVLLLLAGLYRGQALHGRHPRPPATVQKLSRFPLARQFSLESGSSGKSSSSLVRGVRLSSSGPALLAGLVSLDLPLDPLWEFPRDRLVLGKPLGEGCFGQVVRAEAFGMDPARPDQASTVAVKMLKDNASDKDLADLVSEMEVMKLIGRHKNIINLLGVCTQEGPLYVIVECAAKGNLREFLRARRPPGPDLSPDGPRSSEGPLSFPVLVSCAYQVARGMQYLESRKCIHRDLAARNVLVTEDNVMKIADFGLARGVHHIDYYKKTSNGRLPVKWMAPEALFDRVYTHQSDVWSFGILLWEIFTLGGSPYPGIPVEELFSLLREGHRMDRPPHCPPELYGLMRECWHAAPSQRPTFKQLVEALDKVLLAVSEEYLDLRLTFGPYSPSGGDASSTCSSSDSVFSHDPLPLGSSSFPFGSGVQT

Row | SMILES | residual activity [1] | residual activity [2] | residual activity [3] | residual activity [4] | residual activity [5] | residual activity [6] | residual activity [7] | residual activity [8] | residual activity [9] | residual activity [10] | residual activity [11] | residual activity [12] | residual activity [13] | residual activity [14] | residual activity [15] | residual activity [16] | residual activity [17] | residual activity [18] | residual activity [19] | residual activity [20]
1 | O=[N+]([O-])c1ccc(-c2nc(-c3ccc(F)cc3)c(-c3ccncc3)[nH]2)cc1 | 94% | 111% | 109% | 126% (inactive) | 82% | 89% | 76% | 76% | 75% | 107% | 102% | 102% | 82% | 112% | 99% | 109% | 99% | 122% | 92% | 100%
2 | COc1ccc(CNc2nc(N(CCO)CCO)nc3c2ncn3C(C)C)cc1 | 77% | 113% | 106% | 113% (inactive) | 107% | 87% | 77% | 91% | 101% | 91% | 64% | 89% | 67% | 101% | 80% | 103% | 109% | 116% | 104% | 91%
3 | CC#CC(=O)Nc1cc2c(Nc3ccc(F)c(Cl)c3)ncnc2cn1 | 98% | 110% | 107% | 115% (inactive) | 102% | 87% | 108% | 16% | 14% | 133% | 99% | 97% | 80% | 91% | 113% | 86% | 125% | 116% | 96% | 108%
4 | Cc1nc2cc3nc(-c4cccs4)cnc3cc2n1C | 91% | 117% | 107% | 107% (inactive) | 124% | 108% | 119% | 116% | 113% | 80% | 105% | 102% | 41% | 72% | 30% | 79% | 23% | 119% | 95% | 113%
5 | O=C(O)c1ccc2c3c1cccc3c(=O)n1c3ccccc3nc21 | 98% | 105% | 108% | 98% (inactive) | 110% | 102% | 100% | 105% | 95% | 112% | 100% | 94% | 75% | 110% | 78% | 98% | 92% | 112% | 96% | 81%
6 | CO[C@H]1C[C@@H]2CC[C@@H](C)[C@@](O)(O2)C(=O)C(=O)N2CCCC[C@H]2C(=O)O[C@H]([C@H](C)C[C@@H]2CC[C@@H](O)[C@H](OC)C2)CC(=O)[C@H](C)/C=C(\C)[C@@H](O)[C@@H](OC)C(=O)[C@H](C)C[C@H](C)/C=C/C=C/C=C/1C | 105% | 121% | 105% | 100% (inactive) | 57% | 112% | 147% | 106% | 130% | 118% | 83% | 111% | 63% | 115% | 114% | 97% | 107% | 138% | 145% | 106%
